For assay [1], the target named is CCAAT/enhancer-binding protein beta (Homo sapiens) (UniProt P17676). The experiment in a line: ATG_C_EBP_CIS: Attagene CIS-FACTORIAL HepG2 Assay for human CCAAT/Enhancer Binding Protein (C/EBP) beta (AID 2282927). The settings on record: HepG2 Attagene cis-factorial transcription factor reporter; actives raise or lower the signal. The method, boiled down:
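HepG2, transient MRTU transfection, 24 h treatment. RT-PCR plus CE fluorescence; DMSO negative control, bidirectional fit.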

The nature of assay [2]: ATG_CMV_CIS: Attagene CIS-FACTORIAL HepG2 Assay for human CMV (Internal Marker) (AID 2282928).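 Note: endpoint acts as a background internal control marker rather than a target.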 The settings on record: HepG2 CMV promoter reporter, transcription factor profiling; actives raise or lower the signal. The method, boiled down:
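HepG2 cells transiently transfected with multiple cis-regulated reporter units; 24 h compound exposure. Reporter mRNA quantified by RT-PCR, 6-FAM primer-extension labeling, HpaI digestion and capillary electrophoresis; bidirectional fitting against DMSO baseline.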

A short description of assay [3]: ATG_DR4_LXR_CIS: Attagene CIS-FACTORIAL HepG2 Assay for human Liver X Receptor (LXR), DR4 submotif (AID 2282929). The settings on record: HepG2 Attagene DR4 cis-reporter, mRNA transcription; AC50: actives raise or lower the signal unless noted; outcome: actives raise or lower the signal unless noted. The method, boiled down:
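HepG2, transient MRTU transfection, cis-element (DR4) promoter; 24 h compound exposure; total RNA → oligo(dT) RT → PCR → 6-FAM primer extension → HpaI cut → CE. Gain/loss vs DMSO, bidirectional fit.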

A short description of assay [4]: ATG_AP_1_CIS: Attagene CIS-FACTORIAL HepG2 Assay for human Activator Protein 1 (AP-1) (AID 2282931). To be noted: HepG2 Attagene cis-factorial AP-1 reporter mRNA; actives raise or lower the signal. The method, boiled down: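 Transient MRTU transfection of HepG2 → 24 h chemical treatment → RNA isolation, RT-PCR, 6-FAM labelling, HpaI digest → capillary electrophoresis. Fit: bidirectional, DMSO negative control.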

A short description of assay [5]: ATG_AP_2_CIS: Attagene CIS-FACTORIAL HepG2 Assay for human Activator Protein 2 (AP-2) (AID 2282932). To be noted: HepG2 AP-2 cis-reporter, Attagene transcription factor profiling; AC50: actives raise or lower the signal unless noted; outcome: actives raise or lower the signal unless noted. The method, boiled down: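 HepG2 cells transiently transfected with cis-element reporter units and exposed for 24 h. Reporter mRNA measured by RT-PCR, FAM labelling, HpaI digestion and capillary electrophoresis. Changes in either direction fitted relative to DMSO.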

A short description of assay [6]: ATG_BRE_CIS: Attagene CIS-FACTORIAL HepG2 Assay for human Bone Morphogenetic Protein (BMP) Response Element (BRE) (AID 2282933). The settings on record: HepG2 BMP response element reporter, Attagene transcription factor profiling; actives raise or lower the signal. The method, boiled down:
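A HepG2 multiplex reporter system measured inducible reporter mRNA 24 h post-dosing. Detection: RT-PCR, 6-FAM primer extension, HpaI digestion, capillary electrophoresis. Activity fitted bidirectionally relative to DMSO.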

Assay [7] concerns the target Retinoic acid receptor alpha (Homo sapiens) (UniProt P10276). The assay can be described thus: ATG_DR5_RAR_CIS: Attagene CIS-FACTORIAL HepG2 Assay for human Retinoic Acid Receptor Alpha (RARE), DR5 submotif (AID 2282934).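 For AC50: reporter responds to endogenous RAR alpha beta and gamma in HepG2 not RARA alone.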 To be noted: HepG2 Attagene cis-factorial RARE DR5 reporter, mRNA; actives raise or lower the signal. The method, boiled down:
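After 24 h of chemical exposure, transiently transfected HepG2 cells were lysed for total RNA; the DR5-regulated reporter transcript was quantified via RT-PCR and capillary electrophoresis, with activity fitted bidirectionally against DMSO.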

Assay [8] concerns the target Transcription factor E2F1 (Homo sapiens) (UniProt Q01094). The experiment in a line: ATG_E2F_CIS: Attagene CIS-FACTORIAL HepG2 Assay for human E2F Transcription Factor 1 (AID 2282935). To be noted: HepG2 Attagene cis-reporter, E2F reporter RNA transcripts; actives raise or lower the signal. The method, boiled down:
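Endogenous E2F1 activity read through cis-promoter reporter units transfected into HepG2. After 24 h compound treatment, reporter mRNA measured by RT-PCR, HpaI digestion and capillary electrophoresis. Bidirectional fit versus DMSO.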

A short description of assay [9]: ATG_E_Box_CIS: Attagene CIS-FACTORIAL HepG2 Assay for human Enhancer Box (E-box) (AID 2282936). To be noted: HepG2 E-box cis-reporter transcription, actives raise or lower the signal. The method, boiled down:
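HepG2 cells transiently transfected with multiplexed cis-element reporter units, dosed 24 h; reporter mRNA quantified by RT-PCR, 6-FAM labelling, HpaI digestion and capillary electrophoresis. E-box (USF1) signal fitted bidirectionally vs DMSO.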

The target of assay [10] is Aryl hydrocarbon receptor (Homo sapiens) (UniProt P35869). The experiment in a line: ATG_Ahr_CIS: Attagene CIS-FACTORIAL HepG2 Assay for human Aryl Hydrocarbon Receptor (Ahr) (AID 2282930). To be noted: HepG2 AhR cis-factorial reporter transcription; actives raise or lower the signal. The method, boiled down:
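Endogenous factor activity is tracked through cis-promoter reporter units transfected into HepG2 cells. Transcript levels at 24 h are read by fluorescent RT-PCR and capillary electrophoresis, with activity in either direction scored relative to DMSO.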

From PubChem BioAssay (EPA / NIEHS) come the findings set out here.

Values joined by “and” are separate entries in the source; they are usually repeats but may differ in a detail not shown here. Equal entries are not always repeated. The source holds several records for some structures; these can differ, active in one and inactive in another. Active and inactive are the calls of the source. Rule for the calls: active = hit-call score of the fitted dose curve at least 0.9, where 1 is the maximum; inactive = score below 0.9.

Chain of Transcription factor E2F1 (Homo sapiens) (Q01094 whole entry, looked up): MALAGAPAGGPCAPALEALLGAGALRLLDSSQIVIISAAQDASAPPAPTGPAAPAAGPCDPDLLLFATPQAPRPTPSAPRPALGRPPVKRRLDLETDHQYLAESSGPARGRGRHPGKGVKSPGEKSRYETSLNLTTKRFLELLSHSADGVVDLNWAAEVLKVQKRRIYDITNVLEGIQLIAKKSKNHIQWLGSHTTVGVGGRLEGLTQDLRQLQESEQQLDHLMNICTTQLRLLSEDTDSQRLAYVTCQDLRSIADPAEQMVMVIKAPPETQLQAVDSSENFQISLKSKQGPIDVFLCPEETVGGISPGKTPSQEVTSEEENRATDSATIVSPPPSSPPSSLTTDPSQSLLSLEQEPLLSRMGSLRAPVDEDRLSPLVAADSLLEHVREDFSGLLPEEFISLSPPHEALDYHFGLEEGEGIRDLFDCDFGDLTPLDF
Chain of Retinoic acid receptor alpha (Homo sapiens) (P10276 whole entry, looked up): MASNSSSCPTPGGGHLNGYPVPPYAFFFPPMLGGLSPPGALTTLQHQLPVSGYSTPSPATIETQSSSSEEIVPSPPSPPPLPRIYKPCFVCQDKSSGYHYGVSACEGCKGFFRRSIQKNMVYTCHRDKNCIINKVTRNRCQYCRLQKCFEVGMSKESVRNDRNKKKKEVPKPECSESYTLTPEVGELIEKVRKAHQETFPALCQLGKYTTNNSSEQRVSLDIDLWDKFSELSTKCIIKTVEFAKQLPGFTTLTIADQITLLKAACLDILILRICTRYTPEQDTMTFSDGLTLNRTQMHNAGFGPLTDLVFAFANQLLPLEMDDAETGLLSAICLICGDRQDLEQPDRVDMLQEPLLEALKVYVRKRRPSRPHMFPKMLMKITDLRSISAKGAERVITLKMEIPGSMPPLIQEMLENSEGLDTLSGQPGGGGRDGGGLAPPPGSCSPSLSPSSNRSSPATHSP
Chain of CCAAT/enhancer-binding protein beta (Homo sapiens) (P17676 whole entry, looked up): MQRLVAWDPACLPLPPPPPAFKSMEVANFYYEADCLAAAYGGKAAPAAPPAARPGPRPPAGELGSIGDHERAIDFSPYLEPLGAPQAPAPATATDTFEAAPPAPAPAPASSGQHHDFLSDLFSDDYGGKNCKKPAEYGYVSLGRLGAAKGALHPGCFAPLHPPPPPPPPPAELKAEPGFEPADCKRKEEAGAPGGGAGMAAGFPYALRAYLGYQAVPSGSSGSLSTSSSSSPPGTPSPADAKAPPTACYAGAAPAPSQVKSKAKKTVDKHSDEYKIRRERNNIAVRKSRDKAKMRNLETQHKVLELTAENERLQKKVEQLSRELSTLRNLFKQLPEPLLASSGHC
Chain of Aryl hydrocarbon receptor (Homo sapiens) (P35869 whole entry, looked up): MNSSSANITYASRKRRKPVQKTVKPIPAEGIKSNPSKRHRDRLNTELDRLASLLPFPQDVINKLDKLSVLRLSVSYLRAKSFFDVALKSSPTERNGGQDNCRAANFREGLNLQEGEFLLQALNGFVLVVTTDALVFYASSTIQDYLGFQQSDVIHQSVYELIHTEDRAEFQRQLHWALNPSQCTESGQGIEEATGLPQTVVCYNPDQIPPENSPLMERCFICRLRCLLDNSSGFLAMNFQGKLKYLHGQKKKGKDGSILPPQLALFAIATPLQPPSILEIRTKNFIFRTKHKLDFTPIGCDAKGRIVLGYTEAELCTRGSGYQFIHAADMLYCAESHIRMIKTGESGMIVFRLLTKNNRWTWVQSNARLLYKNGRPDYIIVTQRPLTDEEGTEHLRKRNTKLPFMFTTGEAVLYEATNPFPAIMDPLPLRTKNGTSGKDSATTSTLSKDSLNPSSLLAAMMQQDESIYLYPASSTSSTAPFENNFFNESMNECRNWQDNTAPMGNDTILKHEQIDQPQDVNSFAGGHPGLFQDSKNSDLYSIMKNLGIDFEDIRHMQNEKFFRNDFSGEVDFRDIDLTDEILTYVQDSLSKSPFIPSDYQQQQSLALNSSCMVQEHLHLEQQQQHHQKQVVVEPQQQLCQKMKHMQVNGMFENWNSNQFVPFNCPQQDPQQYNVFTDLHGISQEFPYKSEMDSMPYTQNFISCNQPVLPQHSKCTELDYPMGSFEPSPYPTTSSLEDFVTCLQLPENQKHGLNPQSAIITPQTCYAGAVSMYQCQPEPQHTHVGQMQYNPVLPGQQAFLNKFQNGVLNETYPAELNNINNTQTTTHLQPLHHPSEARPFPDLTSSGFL

`CCCCCCCCCCCCCCC`: the outcome in assay [1], in assay [2], in assay [3], in [4], in assay [5] and in [6] was inactive. Also, the result in [7], in assay [8] and in [9] was inactive.

In the case of `CCOC(C)=O`, the result in assay [1], in assay [2], in assay [3], in assay [4], in assay [5] and in assay [6] was inactive. The compound was classed as inactive in assay [8] and in assay [9].

As to `CCCCc1oc2ccccc2c1C(=O)c1cc(I)c(OCCN(CC)CC)c(I)c1`, the AC50 – broadly, the concentration giving half of the maximal activity seen – in [1] was 95 µM (active); in assay [2], 20 µM (active); in assay [3] it was 18.4 µM (active); in [4], 20.2 µM (active); in assay [5], 130 µM (active). For the same compound, the result in assay [9] was inactive.

With `CCO[Si](CCC1CCC2OC2C1)(OCC)OCC` (centres undefined), the result in assay [1], in assay [2], in assay [3], in assay [4], in assay [5] and in [6] was inactive. For the same compound, the compound was classed as inactive in assay [8] and in assay [9].

Take `CC(O)COc1ccccc1` (centres undefined): the outcome in [1], in assay [2], in assay [3], in assay [4], in assay [5] and in assay [6] was inactive. The result in [7] and in [8] was inactive.

With `O=P(O)(O)CCC(F)(F)C(F)(F)C(F)(F)C(F)(F)C(F)(F)C(F)(F)F`, the outcome in assay [1], in assay [2], in assay [3], in assay [4], in assay [5] and in assay [9] was inactive.

Turning to `N=C(N)c1ccc(OCCCCCOc2ccc(C(=N)N)cc2)cc1`, the result in assay [1], in [5], in [7] and in assay [8] was inactive. Moreover, the AC50 in assay [2] is 0.781 µM (active); in assay [3], 116 µM (active); in [4], 0.813 µM (active); in [6], 23.3 µM (active).

Turning to `O=S(=O)(O)c1ccccc1`, the outcome in assay [1], in [2], in [3], in assay [4], in assay [5] and in assay [6] was inactive. The result in assay [7] and in assay [8] was inactive.

Regarding `CCc1cccc(CC)c1N(COC)C(=O)CS(=O)(=O)O`, the result in assay [1], in [2], in assay [3], in assay [4], in assay [5] and in assay [6] was inactive. Also, the compound was called inactive in assay [7] and in assay [8].

With `O=C1NS(=O)(=O)c2ccccc21`, the outcome in assay [1], in assay [2], in [3], in [4], in [5] and in [6] was inactive. In addition, the result in assay [7], in assay [8] and in [9] was inactive.

Turning to `CCCCC(CC)C(=O)O` (centres undefined), the outcome in [1], in [2], in assay [3], in [4], in [5] and in assay [6] was inactive. Besides, the call in assay [8] was inactive.

In the case of `FC(F)(F)C(F)(F)C(F)(F)C(F)(F)I`, the outcome in assay [1], in [2], in assay [3], in [4], in [5] and in [6] was inactive. In addition, the compound was called inactive in assay [7], in assay [8] and in assay [9].

For `Cn1sccc1=O`, the half-maximal activity concentration (AC50) in assay [1] is 161 µM (active); in assay [2] it was 190 µM (active); in assay [3], 74.2 µM (active); in [6], 34.7 µM (active); in assay [7] it was 168 µM (active); in assay [9] it was 72.4 µM (active). Besides, the compound was called inactive in [4], in [5] and in assay [8].

For `COC(=O)C(F)(F)C(F)(F)C(F)(F)F`, the result in assay [2], in assay [3], in assay [10], in assay [4], in [5] and in [6] was inactive. Further, the compound was classed as inactive in [7], in assay [8] and in assay [9].

Consider `O=S(=O)(O)C(F)(F)C(F)(F)C(F)(F)C(F)(F)C(F)(F)C(F)(F)C(F)(F)C(F)(F)C(F)(F)C(F)(F)F`, for which the outcome in [2], in assay [5], in assay [6] and in assay [8] was inactive. In addition, the AC50 in assay [3] was 8.16 µM (active) and 10.2 µM (active); in assay [10], 50.1 µM (active) and 45.9 µM (active); in assay [4], 22.4 µM (active) and 16.6 µM (active).

Take `CCCCc1ccc2ccccc2c1S(=O)(=O)O`: the call in [2], in assay [3], in assay [10], in assay [4], in [5] and in assay [6] was inactive. Besides, the call in assay [7] and in assay [8] was inactive.

With `O=C(CC(=O)C(F)(F)C(F)(F)C(F)(F)F)c1cccs1`, the AC50 is 50 µM (active) in assay [2]; 11.4 µM (active) and 50 µM (active) in assay [10]; 35.2 µM (active) and 42 µM (active) in assay [4]. Further, the outcome in assay [3] and in assay [5] was “inactive [setting not given]” each time. The result in assay [9] was inactive.

As for `Oc1cc2ccccc2cc1O`, the outcome in assay [2], in assay [3], in assay [5], in assay [8] and in assay [9] was inactive. Besides, the AC50 in [4] was 70.2 µM (active).
